# Tests used:
# [1] = test system: Vero E6 infected with SARS-CoV-2; experiment: morphology score (similarity to uninfected cells); higher = more like uninfected cells; details: 24 h
# [2] = test system: Vero E6 infected with SARS-CoV-2; experiment: SARS-CoV-2 infection rate relative to infected DMSO; higher = more infection, active = 60 or less; details: 24 h
Structure (SMILES),morphology score [1],SARS-CoV-2 infection rate [2]
CCCOCCn1c(=O)c(N2CCN(CCO)CC2)nc2cnc(-c3ccc(OC)nc3)cc21 (10 µM),-0.0795,116% (inactive)
Cc1ncc(CO)c(CO)c1O [pyridoxine] (10 µM),0.0823,108% (inactive)
COc1cc2c(cc1OC)-c1cc3nc4ccccc4nc3n1C(C)(C)C2 (10 µM),0.134,91% (inactive)
O=C(Nc1ccc(Oc2ccc(Cl)cn2)c(Cl)c1)c1ccccn1 (10 µM),0.0983,102% (inactive)
O=C(Nc1ccc(CN2CCOCC2)cc1)c1ccc(-c2cccc(Cl)c2)o1 (10 µM),0.194,110% (inactive)
C[Se]C[C@H](N)C(=O)O [Se-methylselenocysteine] (10 µM),0.107,102% (inactive)
NC(=O)C(c1ccccc1)(c1ccccc1)[C@@H]1CCN(CCc2ccc3c(c2)CCO3)C1 [darifenacin] (10 µM),-0.025,106% (inactive)
O=C(O)CNC(=O)c1c(O)c2ccccc2n(Cc2ccccc2)c1=O (10 µM),-0.000636,102% (inactive)
Cc1cc(O)cc(C)c1Cl [chloroxylenol] (10 µM),0.0293,99% (inactive)
Cc1ccc2c(c1)c1c3n2CCNC3CCC1 (stereo unspecified) [pirlindole] (10 µM),0.0112,106% (inactive)
Cc1cc2c(N3CCCC3)nc(N3CCCC3)nc2n1C (10 µM),0.452,75% (inactive)
Cc1c(F)cc(C(=O)NC2CC2)cc1-c1ccc(C(=O)NCC(C)(C)C)cn1 [losmapimod] (10 µM),0.0455,98.5% (inactive)
N[C@@H](C(=O)O)[C@@H](OCc1ccccc1)C(=O)O.N[C@H](C(=O)O)[C@H](OCc1ccccc1)C(=O)O (10 µM),0.0333,106% (inactive)
O=C(NC1CCNCC1)c1n[nH]cc1NC(=O)c1c(Cl)cccc1Cl (10 µM),-0.285,109% (inactive)
COc1c(C)c(C(=O)c2ccc(N)c(C(=O)O)c2)n2ccccc12 (10 µM),0.0882,105% (inactive)
CN1C(=O)CC(c2ccccc2)C1=O (stereo unspecified) [phensuximide] (10 µM),0.0814,112% (inactive)
CC(C)(C)CC(C)(C)c1ccc(OCCOCC[N+](C)(C)Cc2ccccc2)cc1 [benzethonium] (10 µM),-0.104,108% (inactive)
O=[N+]([O-])c1ccc2nc(COCc3nc4ccc([N+](=O)[O-])cc4[nH]3)[nH]c2c1 (10 µM),-0.00439,94.5% (inactive)
CC(C)Oc1ccc(-c2nc(-c3cccc4c3CC[C@@H]4NCCO)no2)cc1C#N [ozanimod] (0.833333 µM),0.262,101% (inactive)
CCOC(=O)CCNc1cc(N2CCc3ccccc3CC2)nc(-c2ccccn2)n1 (0.833333 µM),-0.0369,116% (inactive)
CC(=O)OCC(=O)[C@@]12OC(C)(C)O[C@@H]1C[C@H]1[C@@H]3C[C@H](F)C4=CC(=O)C=C[C@]4(C)[C@@]3(F)[C@@H](O)C[C@@]12C [fluocinonide] (10 µM),0.184,104% (inactive)

Structure (SMILES),morphology score [1],SARS-CoV-2 infection rate [2]
C=CC(=O)Nc1cccc(Oc2nc(Nc3ccc(N4CCN(C)CC4)cc3)nc3ccsc23)c1 [olmutinib] (0.833333 µM),-0.0965,94.5% (inactive)
CN(C)CCCNC(=O)c1ccc(-c2cc(O)c3ncccc3c2)cc1 (0.833333 µM),-0.00508,108% (inactive)
CNC(=O)c1c(I)c(C(=O)NCC(=O)Nc2c(I)c(C(=O)O)c(I)c(C(=O)NCCO)c2I)c(I)c(N(C)C(C)=O)c1I [ioxaglic-acid] (10 µM),0.0564,104% (inactive)
CC(C)CNc1ccnc(NCc2csc(-c3ccccc3)n2)n1 (0.833333 µM),-0.0256,106% (inactive)
Cc1cc(Cn2cnc3c2C[C@@H](C(=O)O)N(C(=O)C(c2ccccc2)c2ccccc2)C3)ccc1N(C)C (10 µM),0.0919,99% (inactive)
Nc1nc2c(ncn2[C@@H]2O[C@H](CO)[C@@H](O)[C@H]2O)c(=O)[nH]1 [guanosine] (10 µM),0.0982,106% (inactive)
COc1ccc(Cl)cc1[C@]1(F)C(=O)Nc2cc(C(F)(F)F)ccc21 [flindokalner] (10 µM),0.165,99.5% (inactive)
COC(=O)C1=C(C)NC(C)=C(C(=O)O[C@H]2CCN(Cc3ccccc3)C2)[C@H]1c1cccc([N+](=O)[O-])c1 [barnidipine] (10 µM),-0.0592,112% (inactive)
O=C(O)[C@H](O)[C@@H](O)[C@H](O[C@@H]1O[C@H](CO)[C@H](O)[C@H](O)[C@H]1O)[C@H](O)CO [maltobionic-acid] (10 µM),0.138,92.5% (inactive)
O=c1ncccn1[C@@H]1O[C@H](CO)[C@@H](O)[C@H]1O [zebularine] (10 µM),0.0754,104% (inactive)
CCn1cc(C(=O)O)c(=O)c2cc(F)c(N3CCNCC3)nc21 [enoxacin] (10 µM),0.124,105% (inactive)
O=C(NCCCN1CCOCC1)c1ccc(Cl)cc1 [eprobemide] (10 µM),-0.0432,108% (inactive)
COc1cc(OC)c(/C=C/S(=O)(=O)Cc2ccc(OC)c(OP(=O)(O)O)c2)c(OC)c1 [briciclib] (0.833333 µM),-0.0884,92% (inactive)
CC(C)(C)c1ccc(C(=O)Nc2cn3cc(-n4ccnc4)ccc3n2)cc1 (10 µM),-0.0468,100% (inactive)
O=C(NCCCCN1CCN(c2cccc(Cl)c2Cl)CC1)c1ccc2c(c1)Cc1ccccc1-2 (10 µM),-0.00329,105% (inactive)
N[C@@H](CSCCCO)C(=O)O [fudosteine] (10 µM),0.0399,104% (inactive)
"C1CCC2(CC1)CCNCC2 [4,4-pentamethylenepiperidine] (10 µM)",-0.0731,104% (inactive)
O=C(NCc1ccncc1)C12CC3CC(C1)CC(c1ccc(Cl)cc1)(C3)C2 (10 µM),0.00848,97% (inactive)
COc1cccc(Nc2ncnn3ccc(CN4CC[C@@H](N)[C@H](O)C4)c23)c1 (0.833333 µM),-0.24,112% (inactive)
O=c1cc(N2CCNCC2)oc2c(-c3ccccc3)cccc12 (10 µM),0.175,101% (inactive)
Oc1ccc(/C=C/c2cc(O)cc(O)c2)cc1 [resveratrol] (10 µM),0.0102,104% (inactive)

Structure (SMILES),morphology score [1],SARS-CoV-2 infection rate [2]
O=C1c2cc(Cl)ccc2OC2CCON12 (stereo unspecified) [seclazone] (10 µM),0.0763,102% (inactive)
O=c1[nH]c(=O)n([C@H]2C[C@H](O)[C@@H](CO)O2)cc1/C=C/Br [brivudine] (10 µM),0.0102,108% (inactive)
O=C(c1ccc(-c2ccc(Cl)cc2)o1)N(Cc1ccccn1)c1ccc(N2CCNCC2)cc1 (0.833333 µM),0.128,106% (inactive)
CN(C)[C@@H](CCOc1cccc2ccccc12)c1ccccc1 [dapoxetine] (10 µM),0.467,76% (inactive)
C[C@H]1C[C@H]2[C@@H]3CCC4=CC(=O)C=C[C@]4(C)[C@@]3(F)[C@@H](O)C[C@]2(C)[C@@]1(O)C(=O)CO [betamethasone] (10 µM),-0.0234,111% (inactive)
O=C(NOCC1CC1)c1ccc(F)c(F)c1Nc1ccc(I)cc1Cl (10 µM),0.0812,100% (inactive)
CC[C@H]1[C@@H]2C[C@H]3[C@@H]4N(C)c5ccccc5[C@]45C[C@@H]([C@@H]2[C@H]5O)N3[C@@H]1O [ajmaline] (10 µM),-0.0982,106% (inactive)
C=CCN1CCCC1CNC(=O)c1cc2nn[nH]c2cc1OC (stereo unspecified) [alizapride] (10 µM),-0.124,121% (inactive)
O=C1C2C=Nc3ccccc3C2=NN1c1ccc(Cl)cc1 (stereo unspecified) (10 µM),-0.264,120% (inactive)
CC(=O)N[C@@H](Cc1c[nH]c2ccccc12)C(=O)OCc1cc(C(F)(F)F)cc(C(F)(F)F)c1 (10 µM),0.31,93% (inactive)
CN1C(=O)CCS(=O)(=O)C1c1ccc(Cl)cc1 (stereo unspecified) [chlormezanone] (10 µM),-0.0968,117% (inactive)
O=C(NCc1ccc(Oc2ccccc2)cc1)c1nc(-c2cc(Br)c(O)c(Br)c2)no1 (0.833333 µM),0.0493,100% (inactive)
CC(C)N(CCC(C(N)=O)(c1ccccc1)c1ccccn1)C(C)C (stereo unspecified) [disopyramide] (10 µM),0.157,104% (inactive)
Nc1nc(=O)n([C@H]2C[C@H](O)[C@@H](CO)O2)cc1Cl [cytochlor] (10 µM),0.156,102% (inactive)
CCOc1ccc(NC(=S)N2CCC(C(O)(c3ccccc3)c3ccccc3)CC2)cc1 (10 µM),0.267,86.5% (inactive)
O=C(COP(=O)(O)O)[C@@H](O)[C@H](O)[C@H](O)COP(=O)(O)O [fosfructose] (10 µM),-0.202,120% (inactive)
C[C@H](CCC(=O)O)[C@H]1CC[C@H]2[C@@H]3CC[C@@H]4C[C@H](O)CC[C@]4(C)[C@H]3CC[C@]12C [lithocholic-acid] (10 µM),0.0318,110% (inactive)
OCCCNc1ccccc1 [3-anilinopropan-1-ol] (10 µM),-0.164,110% (inactive)
CC1Nc2ccc(Cl)cc2S(=O)(=O)N1 (stereo unspecified) (10 µM),0.135,100% (inactive)
CC(C)(C)c1ccc(CN(Cc2cccc(OCC(=O)O)c2)S(=O)(=O)c2cccnc2)cc1 [evatanepag] (10 µM),-0.0093,97.5% (inactive)
CN(C)CCN(C)CCc1ccc(Cl)c(Cl)c1 (10 µM),0.208,82.5% (inactive)

# From the supplement of paper PMC13380429
